These results are taken from PubChem BioAssay.

Assay [1] has as its system Human papillomavirus type 1a protein E7 (residues 44-93). Put plainly: HPV1a E7 fragment binders on microarrays, primary screen, biochemical, small-molecule microarray, residues 44-93, 635 nm fluorescence (AID 1108).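 Note: E7 fragment applied at 1 µg/mL in TBST for 1 h at 4 C; score combines spot fluorescence with its signal to noise ratio.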 To be noted: small-molecule microarray binding, fluorescence 635 nm; higher = more signal.
Assay [2] can be described thus: modulators of HCV replicon luciferase signal, primary screen, HCV replication inhibitor project, Huh7 cells, luciferase reporter (AID 1109).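 Note: huh7 hepatoma cells harbouring a luciferase neomycin HCV replicon reporter; luciferase luminescence as measure of HCV replicon replication; test concentration not given here.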 The note with it: 48 h, higher = more signal. (In general: A replicon is a self-replicating genome or part of one, used to study replication in cells.)
The target of assay [3] is Left-right determination factor 2 (Homo sapiens) (UniProt O00292). As to the kind of experiment: LEFTY2 binders on small-molecule microarrays, primary screen, biochemical, small-molecule microarray, 635 nm fluorescence scan (AID 1110). To be noted: LEFTY2 binding, higher = more signal.
Left-right determination factor 2 (Homo sapiens), sequence (O00292 whole entry, looked up): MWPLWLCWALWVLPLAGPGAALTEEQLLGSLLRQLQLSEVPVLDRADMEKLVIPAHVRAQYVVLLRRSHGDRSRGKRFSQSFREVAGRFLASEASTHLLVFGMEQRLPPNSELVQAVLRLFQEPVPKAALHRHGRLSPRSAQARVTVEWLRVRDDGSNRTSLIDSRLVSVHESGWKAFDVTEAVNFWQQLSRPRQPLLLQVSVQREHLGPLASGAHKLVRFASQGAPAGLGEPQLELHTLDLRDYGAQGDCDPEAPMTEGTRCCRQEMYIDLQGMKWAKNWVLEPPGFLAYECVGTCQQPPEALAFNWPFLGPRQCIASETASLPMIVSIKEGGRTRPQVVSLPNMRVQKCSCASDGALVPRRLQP
The target of assay [4] is Calmodulin-1 (Homo sapiens) (UniProt P0DP23). Put plainly: CALM1 binders on microarrays, EGTA buffer, profiling panel, biochemical, small-molecule microarray, Cy5-labelled CALM1 (AID 1111).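 Note: labelled calmodulin applied in Tris saline Tween buffer holding calcium plus EGTA and DTT.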 The note with it: Cy5-CALM1 binding fluorescence, higher = more signal.
The target is the same in assay [5]. Put plainly: calcium-bound CALM1 binders on microarrays, profiling panel, artefact control for SMM control-protein annotation, biochemical, small-molecule microarray, Cy5-labelled CALM1, plus calcium (AID 1112).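 Note: score merges spot fluorescence with signal to noise from triplicate slides.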 To be noted: Cy5-CALM1 binding fluorescence, higher = more signal.
A short description of assay [6]: small-molecule microarray binders of probe aWnt5a, primary screen, biochemical, biotinylated probe, 635/667 nm fluorescence (AID 1113).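 Note: score merges 667 nm fluorescence intensity with signal-to-noise per printed feature.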 The note with it: higher = more signal.
Assay [7] in a line: small-molecule microarray binders of probe aShh, primary screen, biochemical, biotinylated probe, 635/667 nm fluorescence (AID 1114).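 Note: probe is biotin-labelled aShh protein from a stem cell growth factor screen; measures binding of labelled protein to compounds printed on the slide; score merges feature fluorescence at 667 nm with signal-to-noise.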 The note with it: higher = more signal.
A short description of assay [8]: small-molecule microarray binders of probe aNog, primary screen, biochemical, biotinylated probe, 635/667 nm fluorescence (AID 1115).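 Note: probe is biotinylated aNog protein used at 0.15 µg/mL for 1 h at 4 C; z-score combines 667 nm fluorescence of each spot with its signal to noise.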 The note with it: higher = more signal.
For assay [9], the target named is Torsin-1A-interacting protein 1 (Homo sapiens) (UniProt Q5JTV8). As to the kind of experiment: LAP1 binders from COS7 cell lysate, primary screen, small-molecule microarray, 635/667 nm fluorescence (AID 1116). To be noted: COS7-hLAP1 lysate binding, 635 nm fluorescence, higher = more signal.
Torsin-1A-interacting protein 1 (Homo sapiens), sequence (Q5JTV8 whole entry, looked up): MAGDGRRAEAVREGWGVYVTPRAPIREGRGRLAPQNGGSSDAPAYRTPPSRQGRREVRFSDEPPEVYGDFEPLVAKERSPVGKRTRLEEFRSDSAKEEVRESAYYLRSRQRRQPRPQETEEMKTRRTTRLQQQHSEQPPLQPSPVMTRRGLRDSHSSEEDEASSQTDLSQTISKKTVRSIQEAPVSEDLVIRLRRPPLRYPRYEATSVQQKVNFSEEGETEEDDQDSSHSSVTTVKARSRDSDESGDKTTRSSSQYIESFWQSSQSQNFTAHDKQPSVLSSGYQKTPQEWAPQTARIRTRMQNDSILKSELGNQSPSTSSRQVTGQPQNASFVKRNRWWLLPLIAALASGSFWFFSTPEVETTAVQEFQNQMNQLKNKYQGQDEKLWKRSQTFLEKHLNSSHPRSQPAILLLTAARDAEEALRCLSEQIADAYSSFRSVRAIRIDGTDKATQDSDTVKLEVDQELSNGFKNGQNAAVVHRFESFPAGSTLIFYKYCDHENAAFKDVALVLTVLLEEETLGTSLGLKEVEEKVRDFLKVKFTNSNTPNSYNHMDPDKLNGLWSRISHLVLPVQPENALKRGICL
Assay [10] addresses Alpha-bungarotoxin (Bungarus multicinctus) (UniProt P60615). As to the kind of experiment: alpha-bungarotoxin binders on microarray, profiling panel, artefact control for SMM control protein annotation, biochemical, small-molecule microarray, Alexa647 label, 635/667 nm fluorescence (AID 1117). To be noted: alpha-BTX-A647 binding fluorescence, higher = more signal.
Assay [11] has as its target Albumin (Bos taurus) (UniProt P02769). As to the kind of experiment: bovine serum albumin binders on microarray, profiling panel, artefact control for SMM control protein annotation, biochemical, small-molecule microarray, Alexa647 label, 635/667 nm fluorescence (AID 1118).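 Note: score merges 667 nm emission intensity and signal-to-noise per printed compound spot.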 To be noted: BSA-A647 binding, fluorescence 635 nm, higher = more signal.
A short description of assay [12]: small-molecule microarray binders of probe aXIP, primary screen, biochemical, NeuroSMM set, 635/667 nm fluorescence (AID 1119).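 Note: probe is the protein aXip251-270 applied at 1 µg/mL to compound-printed slides; binding of probe to printed compounds measured as 667 nm fluorescence plus signal to noise.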 The note with it: higher = more signal, called active from +8 up or from −8 down.
Assay [13] in a line: small-molecule binders of probe aNOTCH3, primary screen, biochemical, small-molecule microarray, 635/667 nm fluorescence (AID 1120).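 Note: probe is a biotin-tagged antibody raised against NOTCH3 rather than NOTCH3 protein; score merges spot fluorescence near 667 nm with spot signal to noise.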 The note with it: higher = more signal.
A short description of assay [14]: small-molecule binders of probe aNOTCH2, primary screen, biochemical, small-molecule microarray, 635/667 nm fluorescence (AID 1121).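 Note: score merges feature fluorescence read at 667 nm with its signal to noise.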 The note with it: higher = more signal.
In assay [15] the target is Carbonic anhydrase 2 (Homo sapiens) (UniProt P00918). As to the kind of experiment: CAII small-molecule binders, profiling panel, biochemical, small-molecule microarray, Alexa647-labelled CAII (AID 1122). The note with it: CAII-A647 binding fluorescence, higher = more signal.
Assay [16] in a line: COS7 lysate on small-molecule microarray, probe aHis, 635 nm (AID 1123).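 Note: z-score combines 667nm fluorescence intensity with signal-to-noise per printed compound spot.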 To be noted: COS7 cell lysate, fluorescence, higher = more signal.
The nature of assay [17]: compound binding in COS7 lysate, probe aLAP1, primary screen, cell lysate, small-molecule microarray (AID 1124).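 Note: lysate comes from COS7 cells expressing LAP1 and is applied at 0.3 µg/mL; score merges spot fluorescence near 667 nm with signal-to-noise over triplicate slides.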 To be noted: probe aLAP1, fluorescence, higher = more signal.
The test system of assay [18] is Sam68 (KHDRBS1). As to the kind of experiment: Sam68 small-molecule binders, primary screen, biochemical, small-molecule microarray, 635 nm fluorescence (AID 1125).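 Note: score merges 667 nm channel intensity with signal to noise over triplicate slides.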 The note with it: small-molecule microarray binding, higher = more signal.
For assay [19], the system named is Chordin-like protein 2 (CHRDL2). Put plainly: CHRDL2 small-molecule binders, primary screen, biochemical, small-molecule microarray, 635 nm fluorescence (AID 1126).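 Note: printed compound slides probed with Chrdl2 protein at 4 µg/mL for 1 h at 4 C; score merges 667 nm emission intensity with signal to noise over three replicate slides.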 To be noted: small-molecule microarray binding, fluorescence 635 nm; higher = more signal.
Assay [20] deals with Concanavalin-A (Canavalia ensiformis) (UniProt P02866). Put plainly: ConA small-molecule binders, primary screen, artefact control for SMM control protein annotation, biochemical, small-molecule microarray, Alexa647 label, 635 nm (AID 1127).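 Note: z combines 667 nm emission intensity with signal-to-noise across three replicate slides.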 To be noted: ConA-A647 binding fluorescence, higher = more signal.
Concanavalin-A (Canavalia ensiformis), sequence (P02866 whole entry, looked up): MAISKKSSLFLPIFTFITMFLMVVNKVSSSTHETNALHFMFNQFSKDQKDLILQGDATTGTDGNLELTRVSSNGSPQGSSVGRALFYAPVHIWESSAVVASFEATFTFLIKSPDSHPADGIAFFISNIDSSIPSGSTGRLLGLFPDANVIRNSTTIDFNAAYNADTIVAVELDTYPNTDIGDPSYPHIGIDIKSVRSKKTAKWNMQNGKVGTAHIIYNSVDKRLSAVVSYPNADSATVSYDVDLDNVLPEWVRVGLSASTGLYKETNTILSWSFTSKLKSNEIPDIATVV

Structures are written as SMILES. Calls of active or inactive are those of the source.

Alpha-bungarotoxin (Bungarus multicinctus), sequence (P60615 whole entry, looked up): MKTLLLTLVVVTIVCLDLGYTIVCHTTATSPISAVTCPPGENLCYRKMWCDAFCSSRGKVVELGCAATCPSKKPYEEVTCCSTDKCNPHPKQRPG
Albumin (Bos taurus), sequence (P02769 whole entry, looked up): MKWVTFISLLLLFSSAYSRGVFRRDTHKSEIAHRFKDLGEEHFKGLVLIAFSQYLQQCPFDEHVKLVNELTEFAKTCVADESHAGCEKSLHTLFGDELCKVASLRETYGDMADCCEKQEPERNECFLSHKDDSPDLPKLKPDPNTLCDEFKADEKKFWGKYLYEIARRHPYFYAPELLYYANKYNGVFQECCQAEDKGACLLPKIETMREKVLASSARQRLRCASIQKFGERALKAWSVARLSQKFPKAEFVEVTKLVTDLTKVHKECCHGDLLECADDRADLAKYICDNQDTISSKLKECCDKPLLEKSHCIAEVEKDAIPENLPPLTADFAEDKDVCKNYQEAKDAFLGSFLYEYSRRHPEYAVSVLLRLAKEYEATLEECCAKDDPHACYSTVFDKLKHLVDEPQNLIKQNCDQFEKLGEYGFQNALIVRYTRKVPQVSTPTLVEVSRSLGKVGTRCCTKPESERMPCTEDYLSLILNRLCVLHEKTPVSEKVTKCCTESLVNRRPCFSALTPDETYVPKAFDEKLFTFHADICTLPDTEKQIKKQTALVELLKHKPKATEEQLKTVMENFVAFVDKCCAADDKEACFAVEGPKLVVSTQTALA

With `COCCOC(=O)N1C(=O)[C@@]2(c3cc(C#CCCO)ccc31)[C@H](C(=O)NC[C@H](O)c1ccccc1)[C@H]1C(=O)O[C@H](c3ccccc3)[C@H](c3ccccc3)N1[C@@H]2c1ccccc1OCCO`, the composite z-score was 1.43 in [1]; 0.966 in assay [3]; 0.362 in assay [4]; -0.354 in assay [5]; 0.287 in assay [6]; 0.323 in assay [7]. Moreover, the composite z-score in assay [8] is 1.36; in assay [9] it was 1.12; in assay [10], 0.784; in [11], -0.919; in assay [13], 0.252; in assay [14], 0.177. Besides, the composite z-score is 0.0771 in [15]; 1.33 in assay [16]; 1.32 in assay [17]; 1.3 in assay [18]; 0.969 in assay [19]; 1.09 in assay [20]. Also, the z-score in [2] was -1.31. Besides, in assay [12], the composite Z-score is 0.427 (inactive).

For `O=C1CSC(c2cccc([N+](=O)[O-])c2)N1c1ccccc1` (stereo not given), the composite z-score was 0.551 in assay [1]; 0.688 in [3]; 0.331 in assay [4]; -0.071 in assay [5]; -0.135 in [6]; -0.221 in [7]. In addition, the composite z-score in assay [8] is -0.073; in [9], 0.273; in assay [10] it was 0.163; in assay [11], 0.0623; in assay [13], -0.0647; in assay [14], -0.172. Further, the composite z-score in [15] was 0.153; in assay [16], 0.523; in assay [17], 0.537; in assay [18], 0.557; in assay [19], 0.286; in assay [20], 0.612. For the same compound, the z-score in [2] is -1.16. For the same compound, the composite Z-score in assay [12] was 0.0045 (inactive).

As for `COc1ccccc1CN1C(=O)c2ccccc2[C@@]2(Cc3ccccc3N(C3CC3)C2=O)[C@@H]1c1ccc(CO)cc1`, the composite z-score was -0.447 in assay [1]; -0.921 in [3]; 0.117 in assay [4]; -0.164 in assay [5]; -0.131 in assay [6]; 0.0062 in assay [7]. In addition, the composite z-score in assay [8] was -0.422; in [9] it was -0.455; in [10] it was 0.134; in assay [11], 0.0999; in [13], -0.15; in assay [14] it was -0.112. For the same compound, the composite z-score in assay [15] was 0.669; in [16] it was 0.165; in [17] it was -0.978; in [18] it was -0.557; in assay [19], -0.39; in assay [20], 0.107. In addition, in assay [2], the z-score is -0.344. The composite Z-score in assay [12] was 0.794 (inactive).

Turning to `C=CCOC(=O)[C@@H]1[C@H]2C(=O)O[C@H](c3ccccc3)[C@H](c3ccccc3)N2[C@H](c2ccc(OCCOC(=O)[C@@H]3C[C@@H]4C(=O)N5CCC[C@H]5C(=O)N4[C@@H]3c3cccc(OCCO)c3)cc2)[C@@]12C(=O)Nc1ccc(I)cc12`, the composite z-score in assay [1] is 1.31; in assay [3] it was 0.56; in assay [4], 1.25; in assay [5] it was -0.141; in assay [6], -0.0718; in assay [7], -0.264. In addition, the composite z-score is -0.342 in assay [8]; 0.972 in assay [9]; 1.11 in [10]; 0.226 in assay [11]; -0.055 in [13]; -0.101 in assay [14]. Moreover, the composite z-score in assay [15] was 0.0553; in assay [16], 1.34; in assay [17], 0.167; in [18] it was 1.29; in [19], 1; in assay [20] it was 1.14. Besides, in [2], the z-score is -1.01. In assay [12], the composite Z-score was -0.244 (inactive).

Regarding `CC(=O)NCCCC[C@@H]1NC(=O)[C@@H]2C[C@H](C(=O)NCCCC[N+](C)(C)C)[C@H](c3cccc(OCCO)c3)N2C1=O`, the composite z-score in assay [1] was 0.193; in assay [3], 0.0711; in assay [4], 0.601; in assay [5], 0.0189; in assay [6], -0.122; in [7], -0.0643. The composite z-score was -0.314 in assay [8]; 0.714 in [9]; -0.08 in [10]; -0.134 in assay [11]; 0.0426 in [13]; -0.125 in assay [14]. Besides, the composite z-score is 0.799 in assay [15]; 0.661 in [16]; 0.331 in assay [17]; -1.33 in assay [18]; 0.349 in [19]; -0.0028 in [20]. The z-score in assay [2] was -0.703. Further, the composite Z-score in assay [12] was 0.0725 (inactive).
